Bioassay records as filed in PubChem.
RORg inh = inhibitors of mouse ROR gamma transcriptional activity | P51450 | Drosophila S2 Gal4-RORgamma UAS-luciferase reporter, 20 h | Potency, µM (titrated, usually from 53.6 µM), without a hit: at the highest dose activity change, negative = inhibition, usual class: inhibitors | 5.4% of 310,000 active; note: % is set by controls: 0 for no effect and ±100 for the full control effect; nearly all actives have a fitted effect of over 60% in size
Target sequence (P51450 whole entry, looked up, the tested form may be a part): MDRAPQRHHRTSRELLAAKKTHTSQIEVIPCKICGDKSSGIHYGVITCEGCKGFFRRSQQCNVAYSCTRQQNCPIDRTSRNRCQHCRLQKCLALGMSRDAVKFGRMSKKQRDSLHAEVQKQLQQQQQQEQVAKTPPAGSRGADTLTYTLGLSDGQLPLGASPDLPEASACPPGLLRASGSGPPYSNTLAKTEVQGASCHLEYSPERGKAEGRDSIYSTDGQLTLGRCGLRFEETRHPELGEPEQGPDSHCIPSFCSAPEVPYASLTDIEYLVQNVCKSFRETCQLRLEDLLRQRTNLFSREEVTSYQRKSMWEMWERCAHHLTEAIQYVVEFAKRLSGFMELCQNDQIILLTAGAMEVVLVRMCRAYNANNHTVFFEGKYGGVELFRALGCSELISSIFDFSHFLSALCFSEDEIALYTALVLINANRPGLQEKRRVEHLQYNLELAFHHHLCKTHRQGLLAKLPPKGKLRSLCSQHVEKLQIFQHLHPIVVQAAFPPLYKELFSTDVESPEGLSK
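In this cell-based reporter format, copper sulfate (700 uM final) drives Gal4–ROR gamma fusion expression from a metallothionein promoter in Drosophila Schneider cells; compounds preincubated 1 hr, reporter read after 20 hr at ambient temperature.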
Gal4-VP16 FLuc = inhibits Gal4-VP16 luciferase reporter, ROR gamma counter-screen; Drosophila S2 Gal4-VP16 UAS-luciferase, luminescence, 20 h; Potency, µM (titrated, usually from 53.6 µM), for the others: at the top dose activity, negative = inhibition, hits mostly inhibitors; 3.5% of 310,000 active; AID 2546;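 note: Gal4-VP16 expression switched on by copper sulfate through the metallothionein promoter; % is set by controls: 0 for no effect and ±100 for the full control effect; nearly all actives have a fitted effect of over 50% in size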
SW480 rereplic = inducers of DNA re-replication in SW480 colon cancer cells | AID 624297 | Potency, µM (highest dose often 46.1 µM), for inactives: at the highest dose re-replication activation, hits mostly activators | 1.8% of 340,000 active | SW480 DNA re-replication, Hoechst DNA content imaging, 48 h; note: % of control where 0% means no effect; nearly all actives have a fitted effect of over 55% in size
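Cells (250 per well) received 23 nL compound or DMSO by pin tool and were kept 48 hr at 37 C, 5% CO2. Nuclei were then stained with Hoechst for 40 min and scanned for DNA content.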
MCF10A rerep = DNA re-replication induction in MCF 10a cells; MCF 10A DNA re-replication, Hoechst nuclear intensity, 48 h; Potency, µM (highest dose often 46.1 µM), for inactives: at the top dose activity, positive = re-replication, most hits filed as activators; 2.9% of 350,000 active; note: % of control where 0% means no effect; nearly all actives have a fitted effect of over 50% in size
ELG1 DNA repair = ELG1-dependent DNA repair inhibition. HEK293T ELG1-luciferase reporter, luminescence, 16 h; DNA damage induced by 5-fluorouridine. Potency, µM (highest dose often 46.1 µM), for the others: at the top dose activity change, negative = inhibition, usual class: inhibitors. 2.3% of 330,000 active; note: % is set by controls: 0 for no effect and ±100 for the full control effect; nearly all actives have a fitted effect of over 55% in size
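Reporter activity after DNA damage by 5-fluorouridine is monitored. Compound-treated cells incubate 16 hr at 37 °C, then ONE-Glo is added for 30 min before luminescence reading.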
* = called active by the depositor. Rows were chosen to be rich in hits. Some 10% of all compounds tested hit in one or more screens of this group. Calls come from the whole dose curve; as a rule, active = well fitted curve in the direction sought with a large enough effect; inconclusive = small, poorly fitted or top-dose-only effect, or another doubt; inactive = no such curve, though single readings can be large; an effect the other way counts as inactive or inconclusive. Potency is the fitted concentration of half-maximal effect.

What do the screens show for `CCOC(=O)C1CCN(c2ncnc3c2cnn3-c2ccc(Cl)cc2)CC1`?
RORg inh: 1.41µM*; Gal4-VP16 FLuc: inconclusive; SW480 rereplic: -2.7%; MCF10A rerep: -2.3%; ELG1 DNA repair: inconclusive

How did CC(C)N1C(=O)CSC1c1ccc(Br)cc1 (stereo unspecified) do in these assays?
RORg inh: -39.7%; Gal4-VP16 FLuc: 23.2%; SW480 rereplic: -2.2%; MCF10A rerep: -25.9%; ELG1 DNA repair: -10.0%

Results for NC(=O)Cc1nc(-c2ccc([N+](=O)[O-])cc2)cs1 ?
RORg inh: 3.2%; Gal4-VP16 FLuc: 5.1%; SW480 rereplic: 8.7%; MCF10A rerep: -8.2%; ELG1 DNA repair: 18.3µM*

What do the screens show for `CCOC(=O)C(C(=O)OCC)C(Nc1ccc(Br)cc1)c1ccccc1` (stereo unspecified)?
RORg inh: 11.2µM*; Gal4-VP16 FLuc: inconclusive; SW480 rereplic: inconclusive; MCF10A rerep: inconclusive; ELG1 DNA repair: -14.2%

How did Cc1ccc(/C=N/n2cnc3sc(C)c(C)c3c2=O)o1 do in these assays?
RORg inh: 4.3%; Gal4-VP16 FLuc: -13.1%; SW480 rereplic: -26.1%; MCF10A rerep: -0.9%; ELG1 DNA repair: inconclusive

What do the screens show for `Cc1ccc(NC(=S)NNC(=O)c2nn(C)c(C)c2Cl)cc1`?
RORg inh: -40.3%; Gal4-VP16 FLuc: -2.7%; SW480 rereplic: 7.2%; MCF10A rerep: 2.7%; ELG1 DNA repair: inconclusive

Results for OCCN1CCN(Cc2cc(Cl)c3cccnc3c2O)CC1 ?
RORg inh: 5.62µM*; Gal4-VP16 FLuc: 10µM*; SW480 rereplic: 3.26µM*; MCF10A rerep: inconclusive; ELG1 DNA repair: -17.0%

How did CC1(C)C(C=C(Cl)Cl)C1C(=O)N(Cc1cccc(Cl)c1)C1CCS(=O)(=O)C1 (stereo unspecified) do in these assays?
RORg inh: 44.4%; Gal4-VP16 FLuc: -5.5%; SW480 rereplic: -3.3%; MCF10A rerep: -2.0%; ELG1 DNA repair: -4.5%

What do the screens show for `O=C(NN=C1CCCC1)c1ccc(O)cc1O`?
RORg inh: 7.94µM*; Gal4-VP16 FLuc: 11.2µM*; SW480 rereplic: -18.5%; MCF10A rerep: -32.9%; ELG1 DNA repair: 6.7%

Results for NC12NC(=O)C3(O)C4C5CC(C6C5C3C61)C42 (stereo unspecified) ?
RORg inh: 0.7%; Gal4-VP16 FLuc: -4.2%; SW480 rereplic: -0.8%; MCF10A rerep: 0.6%; ELG1 DNA repair: -10.4%

What do the screens show for `CCc1ccc(OCC(=O)NNCC(=O)Nc2ccc(OC)cc2)cc1`?
SW480 rereplic: -0.8%; MCF10A rerep: -5.8%; ELG1 DNA repair: 3.8%

What do the screens show for `Fc1cccc(NC(=S)N2CCCC2)c1`?
RORg inh: -17.8%; Gal4-VP16 FLuc: inconclusive; SW480 rereplic: -2.0%; MCF10A rerep: 5.3%; ELG1 DNA repair: 14.7%

What do the screens show for `O=c1c(CN2CCN(c3ccccn3)CC2)coc2ccccc12`?
RORg inh: 3.6%; Gal4-VP16 FLuc: -11.1%; SW480 rereplic: 7.1%; MCF10A rerep: 9.7%; ELG1 DNA repair: -5.4%

Results for Cc1cc(OCC(=O)OCC(=O)NCCN2C(=O)CSC2=O)ccc1Cl ?
SW480 rereplic: -0.1%; MCF10A rerep: -5.6%; ELG1 DNA repair: 5.8%

What do the screens show for `O=[N+]([O-])c1ncccc1OCc1ccc(Br)cc1F`?
RORg inh: -13.1%; Gal4-VP16 FLuc: -11.4%; SW480 rereplic: -3.5%; MCF10A rerep: 1.2%; ELG1 DNA repair: 16.6%

Results for CCOc1ccc(N(CC(=O)NCCSCc2ccc(Cl)cc2)S(C)(=O)=O)cc1 ?
RORg inh: inconclusive; Gal4-VP16 FLuc: -1.0%; SW480 rereplic: -8.8%; MCF10A rerep: -3.6%; ELG1 DNA repair: inconclusive

How did CC(=O)Nc1ccc2c(c1)CCCC2 do in these assays?
RORg inh: inconclusive; Gal4-VP16 FLuc: 15.9%; SW480 rereplic: 0.7%; MCF10A rerep: 1.9%; ELG1 DNA repair: inconclusive

Results for CCN(CC)S(=O)(=O)c1ccc(C(=O)OCC(=O)Nc2ccc(-c3nc4ccc(C)cc4s3)cc2)cc1 ?
RORg inh: 0.398µM*; Gal4-VP16 FLuc: inconclusive; SW480 rereplic: -7.1%; MCF10A rerep: 3.8%; ELG1 DNA repair: inconclusive

Results for O=c1c(-c2cccc(Cl)c2)nc2cncnc2n1-c1ccccc1 ?
RORg inh: -18.8%; Gal4-VP16 FLuc: -8.9%
